From ChEMBL document CHEMBL1961873, “Compounds: GSK PKIS; Assays: Nanosyn kinase panel” (2012)

Tests used:
[1] = molecular target: CDK3/Cyclin E (Homo sapiens) (UniProt P24864+Q00526); conditions: at 1 µM;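 further: each figure is a mean percent inhibition of the CDK3/cyclin E complex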
[2] = molecular target: Cyclin-dependent kinase 4 (Homo sapiens) (UniProt P11802); conditions: at 0.1 µM
[3] = molecular target: Cyclin-dependent kinase 4 (Homo sapiens) (UniProt P11802); conditions: at 1 µM
[4] = molecular target: Cyclin-dependent kinase 5 (Homo sapiens) (UniProt Q00535); conditions: at 0.1 µM
[5] = molecular target: Cyclin-dependent kinase 5 (Homo sapiens) (UniProt Q00535); conditions: at 1 µM
[6] = molecular target: Cyclin-dependent kinase 6 (Homo sapiens) (UniProt Q00534); conditions: at 0.1 µM
[7] = molecular target: Cyclin-dependent kinase 6 (Homo sapiens) (UniProt Q00534); conditions: at 1 µM
[8] = molecular target: Dual specificity protein kinase CLK2 (Homo sapiens) (UniProt P49760); conditions: at 0.1 µM
[9] = molecular target: Dual specificity protein kinase CLK2 (Homo sapiens) (UniProt P49760); conditions: at 1 µM
[10] = molecular target: Dual specificity protein kinase CLK3 (Homo sapiens) (UniProt P49761); conditions: at 0.1 µM
Chain of Dual specificity protein kinase CLK3 (Homo sapiens) (P49761 whole entry, looked up): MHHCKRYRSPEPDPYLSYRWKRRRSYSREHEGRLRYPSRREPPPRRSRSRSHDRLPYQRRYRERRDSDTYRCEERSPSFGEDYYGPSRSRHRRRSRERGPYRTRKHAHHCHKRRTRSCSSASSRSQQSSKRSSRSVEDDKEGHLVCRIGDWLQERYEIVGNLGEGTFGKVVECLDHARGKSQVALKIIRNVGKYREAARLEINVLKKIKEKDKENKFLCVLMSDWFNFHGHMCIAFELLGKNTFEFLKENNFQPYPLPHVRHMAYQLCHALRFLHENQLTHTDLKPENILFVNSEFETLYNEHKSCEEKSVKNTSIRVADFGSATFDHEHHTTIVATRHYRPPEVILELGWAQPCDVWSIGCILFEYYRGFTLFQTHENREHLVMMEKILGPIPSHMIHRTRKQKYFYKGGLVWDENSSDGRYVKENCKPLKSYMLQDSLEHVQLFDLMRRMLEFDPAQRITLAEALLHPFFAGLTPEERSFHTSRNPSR

Chain of Cyclin-dependent kinase 5 (Homo sapiens) (Q00535 whole entry, looked up): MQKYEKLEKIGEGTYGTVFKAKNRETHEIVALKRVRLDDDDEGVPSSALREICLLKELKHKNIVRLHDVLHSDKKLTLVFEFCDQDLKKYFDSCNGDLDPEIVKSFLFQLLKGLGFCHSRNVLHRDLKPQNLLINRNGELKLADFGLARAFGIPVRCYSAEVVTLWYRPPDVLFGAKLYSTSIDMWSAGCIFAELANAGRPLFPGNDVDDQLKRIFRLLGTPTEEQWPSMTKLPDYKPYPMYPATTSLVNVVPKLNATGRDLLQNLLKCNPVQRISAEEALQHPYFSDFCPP
Chain of Cyclin-dependent kinase 4 (Homo sapiens) (P11802 whole entry): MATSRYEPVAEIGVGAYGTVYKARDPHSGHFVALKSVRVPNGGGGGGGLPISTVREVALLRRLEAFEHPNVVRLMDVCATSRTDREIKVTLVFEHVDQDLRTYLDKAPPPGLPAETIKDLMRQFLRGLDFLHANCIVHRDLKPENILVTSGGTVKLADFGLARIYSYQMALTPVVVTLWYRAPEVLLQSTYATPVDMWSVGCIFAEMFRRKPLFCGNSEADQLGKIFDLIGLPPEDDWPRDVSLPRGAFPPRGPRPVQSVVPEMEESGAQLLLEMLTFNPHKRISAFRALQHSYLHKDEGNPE
Chain of CDK3/Cyclin E (Homo sapiens) (P24864 whole entry, looked up): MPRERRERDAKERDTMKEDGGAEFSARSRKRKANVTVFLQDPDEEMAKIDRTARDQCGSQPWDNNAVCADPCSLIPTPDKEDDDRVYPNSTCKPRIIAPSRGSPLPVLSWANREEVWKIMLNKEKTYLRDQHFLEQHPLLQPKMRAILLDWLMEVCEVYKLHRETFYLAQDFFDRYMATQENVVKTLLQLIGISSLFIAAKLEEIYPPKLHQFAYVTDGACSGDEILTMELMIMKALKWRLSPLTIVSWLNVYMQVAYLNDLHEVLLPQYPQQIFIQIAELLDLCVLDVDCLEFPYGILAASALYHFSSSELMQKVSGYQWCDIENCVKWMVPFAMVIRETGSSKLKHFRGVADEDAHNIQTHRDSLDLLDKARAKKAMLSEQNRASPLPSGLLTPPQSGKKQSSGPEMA
Chain of CDK3/Cyclin E (Homo sapiens) (Q00526 whole entry, looked up): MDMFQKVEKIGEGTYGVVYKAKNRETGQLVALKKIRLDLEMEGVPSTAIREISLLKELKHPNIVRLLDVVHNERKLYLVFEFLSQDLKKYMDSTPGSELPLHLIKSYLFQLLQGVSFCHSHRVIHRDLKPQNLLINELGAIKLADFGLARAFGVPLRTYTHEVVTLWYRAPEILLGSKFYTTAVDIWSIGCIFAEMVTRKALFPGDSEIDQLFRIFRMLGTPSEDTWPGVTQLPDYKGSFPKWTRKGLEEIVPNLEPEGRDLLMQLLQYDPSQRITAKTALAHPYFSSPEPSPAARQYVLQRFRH
Chain of Dual specificity protein kinase CLK2 (Homo sapiens) (P49760 whole entry, looked up): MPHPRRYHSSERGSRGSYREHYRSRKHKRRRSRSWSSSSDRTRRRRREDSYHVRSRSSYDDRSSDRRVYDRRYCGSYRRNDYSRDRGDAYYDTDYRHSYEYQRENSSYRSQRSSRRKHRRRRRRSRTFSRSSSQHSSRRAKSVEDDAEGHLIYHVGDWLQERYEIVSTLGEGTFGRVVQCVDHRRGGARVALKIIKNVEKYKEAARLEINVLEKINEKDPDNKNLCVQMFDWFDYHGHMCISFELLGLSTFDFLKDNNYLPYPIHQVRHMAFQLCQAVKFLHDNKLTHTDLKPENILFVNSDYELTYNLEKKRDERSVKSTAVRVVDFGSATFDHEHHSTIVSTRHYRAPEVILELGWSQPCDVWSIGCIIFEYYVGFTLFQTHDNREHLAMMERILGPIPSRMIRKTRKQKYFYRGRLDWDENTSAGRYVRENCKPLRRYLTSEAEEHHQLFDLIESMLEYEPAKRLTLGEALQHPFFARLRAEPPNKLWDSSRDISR
Chain of Cyclin-dependent kinase 6 (Homo sapiens) (Q00534 whole entry): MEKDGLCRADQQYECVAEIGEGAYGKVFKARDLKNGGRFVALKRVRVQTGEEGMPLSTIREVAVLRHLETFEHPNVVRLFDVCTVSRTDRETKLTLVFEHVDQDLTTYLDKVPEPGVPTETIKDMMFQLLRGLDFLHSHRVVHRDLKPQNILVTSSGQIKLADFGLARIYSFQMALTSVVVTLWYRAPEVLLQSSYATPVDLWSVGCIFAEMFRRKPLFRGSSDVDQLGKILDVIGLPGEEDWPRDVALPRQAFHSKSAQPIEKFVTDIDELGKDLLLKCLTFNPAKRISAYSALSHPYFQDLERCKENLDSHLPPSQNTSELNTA

Row | SMILES | inhibition [1] | inhibition [2] | inhibition [3] | inhibition [4] | inhibition [5] | inhibition [6] | inhibition [7] | inhibition [8] | inhibition [9] | inhibition [10]
1 | CC(C)c1ccc2c(c1)NC(=O)/C2=N/Nc1ccc(S(N)(=O)=O)cc1 | 6.26% | 0.37% | 7.65% | 1.59% | 5.95% | 3.38% | 28.6% | -0.26% | -1.61% | -0.29%
2 | C[C@@H](Oc1cc(-n2cnc3ccc(OCC4CCN(C)CC4)cc32)sc1C(N)=O)c1ccccc1C(F)(F)F | 0.6% | -1.73% | 1% | 0.01% | 3.08% | -3.79% | -1.66% | 1.74% | 9.73% | -0.19%
3 | NS(=O)(=O)c1ccc(N/N=C2\C(=O)Nc3ccc(Cl)cc32)cc1 | 83.7% | 6.36% | 28% | 18% | 61% | 15.3% | 56.7% | 0.8% | 2.45% | 1.72%
4 | CS(=O)(=O)CCNCc1nc(-c2ccc3ncnc(Nc4ccc(OCc5cccc(C(F)(F)F)c5)cc4)c3c2)cs1 | -0.52% | 4.15% | 3.83% | 0.46% | -0.01% | -2.37% | 3.31% | -2.75% | 1.02% | 0.04%
5 | COC(=O)Nc1nc2cc(Oc3ccc(NC(=O)Nc4cccc(Br)c4)cc3)ccc2[nH]1 | -4.35% | 2.4% | 2.61% | 0.44% | 1.22% | -3.24% | 0.22% | 0.85% | 1.48% | 1.73%
6 | Nc1nccc(C#Cc2cncnc2Nc2ccc(OCc3cccc(F)c3)c(Cl)c2)n1 | 0.78% | 3.03% | 4.61% | 1.09% | 1.9% | 3.61% | 2.5% | 2.79% | 14.2% | 1.85%
7 | CC(C)c1ccc(Nc2nccc(-c3cnn4ncccc34)n2)cc1 | 39% | 9.51% | 39.5% | 12.7% | 51.4% | 3.4% | 19.4% | 14% | 65.3% | 3.13%
8 | ON=C1CCc2cc(-c3nc(C4CCNCC4)[nH]c3-c3ccncc3)ccc21 | 0.13% | 0.69% | 2.19% | 0.57% | 1.42% | -5.1% | -0.84% | 2.05% | -0.07% | -0.6%
9 | CN1CCN(C(=O)c2ccc(NC(=O)Nc3ccc(N(C)c4ccnc(Nc5ccc(CS(C)(=O)=O)cc5)n4)cc3)cc2)CC1 | 2.12% | 2.05% | 5.68% | 1.54% | 8.48% | -6.28% | 3.8% | 0.17% | 3.57% | 0.18%
10 | CCOc1nccc2c1nc(-c1nonc1N)n2CC | -0.38% | 0.99% | 1.83% | 0.91% | 1.13% | -2.27% | 1.84% | 1.77% | 1.91% | 1.37%
11 | c1ccc(Nc2ncc(-c3ccccc3)o2)cc1 | 5.78% | 3.04% | 11.5% | 2.22% | 10.4% | 2.71% | 21.7% | 0.96% | 3.74% | -0.17%
12 | O=C1Nc2ccccc2/C1=C/Nc1ccc2[nH]c(=O)[nH]c2c1 | 8.57% | 3.34% | 11.3% | 3.13% | 24.1% | 18.1% | 59% | 6.03% | 30.4% | 1.23%
13 | O=C(Nc1ccc(Oc2ccc3[nH]c(NC(=O)c4ccco4)nc3c2)cc1)Nc1cc(C(F)(F)F)ccc1F | 0.77% | -4.32% | -2.74% | -4.37% | -4.57% | -1.5% | -3.48% | 0.35% | 0.71% | -3.23%
14 | Cc1ccc2c(c1)/C(=N/Nc1ccc(S(N)(=O)=O)cc1)C(=O)N2 | 57.3% | 1.36% | 16.9% | 9.16% | 45.2% | -2.12% | 36.9% | 1.98% | 3.06% | -1.33%
15 | N#Cc1c(NC(=O)c2ccccc2F)sc2c1CCCC2 | -1.38% | -0.94% | 1.2% | 0.27% | 1.58% | -4.39% | -2.09% | -1.95% | -0.15% | -0.38%
16 | Nc1nccc(-c2c(-c3ccc(F)cc3)ncn2CCCN2CCOCC2)n1 | -2.47% | 3.06% | 2.9% | 0.16% | 0.47% | -2.14% | 0.98% | 0.47% | 0.74% | 1.31%
17 | NC(=O)c1cccc(Nc2nccc(Nc3cccc(F)c3)n2)c1 | 3.01% | 0.31% | 2.2% | 0.58% | 3.99% | -1.89% | 0.33% | 0.31% | 5.73% | -0.43%

Row | SMILES | inhibition [1] | inhibition [2] | inhibition [3] | inhibition [4] | inhibition [5] | inhibition [6] | inhibition [7] | inhibition [8] | inhibition [9] | inhibition [10]
18 | COc1cc2ncn(-c3cc(OCc4ccccc4S(C)(=O)=O)c(C#N)s3)c2cc1OC | 2.11% | 3.64% | 3.7% | 1.86% | 3.42% | 6.66% | 3.82% | 0.22% | 10.8% | 2.39%
19 | Oc1cccc(-c2nc(-c3ccccc3)[nH]c2-c2ccncc2)c1 | -2% | 2.45% | 5.74% | 0.71% | 3.06% | -1.44% | 6.21% | 1.81% | 4.52% | 1.66%
20 | COc1cccc(-n2nc(C)c3c(N/N=C(\C)c4ccncc4)ncnc32)c1 | -0.83% | 0.53% | 2.41% | 0.97% | 5.69% | -2.27% | 0.77% | -2.05% | 0.8% | -1.02%
21 | NS(=O)(=O)c1ccc(-c2cc3ccncc3cc2OCc2ccccc2)cc1 | -0.11% | 2.12% | 0.84% | -0.11% | -1.18% | 3.37% | 2.89% | 0.98% | 2.04% | 1.44%
22 | N#Cc1cccc(Nc2nccc(-c3cnn4ncccc34)n2)c1 | 99.9% | 71% | 83.7% | 80.3% | 87% | 61.9% | 84% | 98.9% | 96.9% | 56.7%
23 | COc1ccc(-c2nn3ncccc3c2-c2ccnc(Nc3cccc(C(F)(F)F)c3)n2)cc1 | -2.93% | 1.42% | 3.64% | 0.07% | 1.77% | -1.93% | -0.66% | 0.06% | -1.44% | -0.4%
24 | CCS(=O)(=O)c1ccc(OC)c(Nc2nccc(N(C)c3ccc4c(C)n[nH]c4c3)n2)c1 | -2.55% | 3.02% | 4.42% | 0.13% | 0.33% | -0.16% | -1.74% | 0.8% | 0.04% | 1.1%
25 | CN(C)c1cc2c(Nc3ccc4c(cnn4Cc4ccccc4)c3)ncnc2cn1 | -0.2% | 2.4% | 4.36% | 0.57% | 1.24% | -3.6% | -0.22% | 0.87% | -0.06% | 0.92%
26 | NC(=O)c1sc(-n2cnc3ccccc32)cc1OCc1ccccc1Br | 0.26% | 6.61% | 8.04% | 3.59% | 8.58% | -3.6% | -1.95% | 1.89% | 5.2% | 0.83%
27 | Cc1nc(-c2ccccc2)n2nc(NCCCN3CCOCC3)ncc12 | 0.9% | 4.19% | 15.2% | 0.75% | 2.62% | 13.8% | 52.7% | 3.46% | 10.1% | 0.04%
28 | Cc1ccc(O)cc1Nc1ccnc2ccc(S(C)(=O)=O)cc12 | -3.13% | 3.24% | 4.37% | 0.36% | 2.61% | -4.64% | 3.72% | 2.47% | 7.17% | 1.75%
29 | NS(=O)(=O)c1ccc(Nc2cc(-c3cccc(O)c3)n[nH]2)cc1 | 28.8% | 3.25% | 9.51% | 5.69% | 31.5% | 2.31% | 21.3% | 3.77% | 2.54% | 1.95%
30 | NS(=O)(=O)c1ccc(NC=C2C(=O)Nc3ccc4ncsc4c32)cc1 | 97.8% | 46.4% | 71.3% | 68.2% | 74.7% | 52.8% | 77.7% | 28.3% | 80% | 3.57%
31 | COC(=O)c1ccc2c(c1)C(=Cc1cc(Br)c(O)c(Br)c1)C(=O)N2 | -1.48% | 3.47% | 4.69% | 1.03% | 2.5% | -4.09% | -4.12% | 8.63% | 50.1% | 0.44%
32 | Cc1cc(O)cc(C)c1/C=C/c1cncc(C(=O)N(C)C)c1 | 0.31% | 2.02% | 5.17% | 1.19% | 4.55% | -1.04% | 3.9% | 2.35% | 2.69% | -0.01%
33 | Nc1ccc(C#Cc2cncnc2Nc2ccc(OCc3cccc(F)c3)c(Cl)c2)cc1 | -1.01% | 1.19% | 3.75% | 0.23% | 1.65% | -2.6% | 0.37% | 0.14% | -1.31% | 0.75%
